Bioassay records (PubChem BioAssay)
In the library only some 8.3% were active in any assay of this set; here they are far more common.
Giardia killer: Giardia lamblia killing | Giardia lamblia trophozoite viability | activity change, % at 7.66 µM, hits read low | hit rate 0.15% among 340,000; in the data active means activity change below about -80%; inconclusive means between about -30% and that limit;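 further: parasites exposed to compound for two days anaerobically before the ATP read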
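Anaerobic 48 hrs incubation at 37 deg C of 100 trophozoites/well with test compounds; ATPLite 1-Step luminescence, 15-30 min RT, reports cellular ATP as viability.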
SW480 rerep: induces DNA re-replication in SW480 colon adenocarcinoma cells. SW480 DNA re-replication, Hoechst DNA content imaging, 48 h. AID 624297. hit rate 1.8% among 340,000. Potency, µM (titrated, usually from 46.1 µM), most hits filed as activators; further: nearly all actives have a fitted effect of over 55% in size
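Hoechst fluorescence of nuclei (405 nm excitation, 500-530 nm emission) measured by plate-scanning imager after 48 hr compound exposure at 37 C; re-replication scored as increased number of nuclei with elevated intensity.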
RORgamma inh: ROR gamma (mouse) transcription inhibition; Drosophila S2 Gal4-RORgamma UAS-luciferase reporter, 20 h; Potency, µM (series often up to 53.6 µM), hits mostly inhibitors; hit rate 5.4% among 310,000; AID 2551; further: nearly all actives have a fitted effect of over 60% in size
Target sequence (P51450 whole entry, looked up, the tested form may be a part): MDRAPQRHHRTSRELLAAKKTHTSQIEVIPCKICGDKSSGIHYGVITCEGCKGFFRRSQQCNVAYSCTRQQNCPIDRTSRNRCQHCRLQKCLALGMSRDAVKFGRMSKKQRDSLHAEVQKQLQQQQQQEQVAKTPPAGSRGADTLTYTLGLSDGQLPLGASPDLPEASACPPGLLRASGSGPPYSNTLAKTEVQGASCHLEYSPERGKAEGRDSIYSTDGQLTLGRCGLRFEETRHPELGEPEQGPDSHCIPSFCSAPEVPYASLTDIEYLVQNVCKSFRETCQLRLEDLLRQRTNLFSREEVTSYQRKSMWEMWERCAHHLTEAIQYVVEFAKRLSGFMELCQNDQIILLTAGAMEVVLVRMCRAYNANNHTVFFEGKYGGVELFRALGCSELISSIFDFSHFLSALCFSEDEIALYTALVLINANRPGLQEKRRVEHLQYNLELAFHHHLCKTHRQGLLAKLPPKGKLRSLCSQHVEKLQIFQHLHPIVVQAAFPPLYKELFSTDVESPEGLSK
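Luminescence from a UAS-regulated Photinus luciferase reporter in stably transfected Drosophila Schneider cells is measured; decreased signal marks ROR gamma inhibition. Fusion expression is induced by 700 uM copper sulfate for 20 hr.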
BCR signal inh: chronic active BCR signaling inhibition. ABC-DLBCL IkBa-CBG/CBR reporter, luminescence ratio, 4 h. Potency, µM (doses to about 46.1 µM), most hits filed as inhibitors. AID 493014. hit rate 0.05% among 340,000; active means well fitted inhibition curve with a large enough effect in the signal ratio, with a control signal flat, not every such curve was filed as active; inconclusive means small, poorly fitted or top-dose-only effect, or effect the other way, or a change in a side signal; the % refers to the signal ratio
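Concentration-response series (up to 46 uM) were applied to TMD8 dual-reporter cells for 4 h at 37C with doxycycline. Green/red ratio, after filter-overlap correction, defined %Activity; red signal alone was normalised to basal cells and zero luminescence.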
MCF10A rerep: induces DNA re-replication in MCF 10a normal breast cells. hit rate 2.9% among 350,000. Potency, µM (titrated, usually from 46.1 µM), hits mostly activators. AID 624296. MCF 10A DNA re-replication, Hoechst nuclear intensity, 48 h; further: nearly all actives have a fitted effect of over 50% in size
VP16 counter: Gal4-VP16 reporter inhibition counter-screen; AID 2546; Drosophila S2 Gal4-VP16 UAS-luciferase, luminescence, 20 h; Potency, µM (top dose mostly 53.6 µM), actives largely listed as inhibitors; hit rate 3.5% among 310,000;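 further: Gal4-VP16 expression switched on by copper sulfate through the metallothionein promoter; nearly all actives have a fitted effect of over 50% in size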
Of the large screens only hits and unclear results are named; the others gave an inactive call. Unless noted, the call rests on the fitted dose curve; in most records, active means well fitted curve in the direction sought with a large enough effect; inconclusive means small, poorly fitted or top-dose-only effect, or another doubt; inactive means no such curve, though single readings can be large; an effect the other way counts as inactive or inconclusive.

CC1(C)Cc2c(c(-c3ccco3)nc3sc4c(NCCN5CCOCC5)ncnc4c23)CO1	RORgamma inh inconclusive, MCF10A rerep inconclusive, VP16 counter inconclusive
Cc1cc(C)c2nc(NNC(=O)c3ccc(S(=O)(=O)N4CCCC(C)C4)cc3)sc2c1 (centres undefined)	SW480 rerep inconclusive, RORgamma inh 0.79µM, MCF10A rerep 15µM, VP16 counter 5µM
CC1CCN(S(=O)(=O)c2cccc(C(=O)Nc3nncs3)c2)CC1	none
CCC(=O)NC(c1cc(Cl)c2cccnc2c1O)C1CC1 (centres undefined)	none (no result: RORgamma inh, VP16 counter)
CCn1c(-c2csc(C(C)C)c2)n[nH]c1=S	RORgamma inh 2.51µM, BCR signal inh inconclusive, VP16 counter 12.6µM
Cc1ccc(NC(=O)CC2S/C(=N/N=C/c3ccco3)NC2=O)cc1Cl (centres undefined)	RORgamma inh inconclusive
COc1ccc(C2c3ccc4ccccc4c3Oc3ncn(CCCN(C)C)c(=N)c32)cc1 (centres undefined)	SW480 rerep 11.6µM, RORgamma inh 10µM, BCR signal inh inconclusive, MCF10A rerep 20.6µM, VP16 counter inconclusive
COc1ccc(S(=O)(=O)N2CCOC23CCN(C(=O)c2ccccc2OC)CC3)cc1	none (no result: RORgamma inh, VP16 counter)
Cc1cccc2sc(NNC(=O)c3ccc(S(=O)(=O)N4CC(C)CC(C)C4)cc3)nc12 (centres undefined)	SW480 rerep 9.2µM, RORgamma inh 0.71µM, MCF10A rerep inconclusive, VP16 counter 1.4µM
COc1ccccc1-n1c(-c2cc(-c3ccc(F)cc3)n[nH]2)n[nH]c1=S	RORgamma inh 7.94µM
CCCc1cc(NCC2CCCO2)n2c(nc3ccccc32)c1C#N (centres undefined)	SW480 rerep inconclusive, BCR signal inh inconclusive, MCF10A rerep 16.4µM
Cc1cccc(NC(=S)NCc2ccccn2)c1	RORgamma inh 5µM, BCR signal inh inconclusive, VP16 counter inconclusive
O=[N+]([O-])c1ccc(S(=O)(=O)NCCS(=O)(=O)N2CCN(c3ccccc3)CC2)cc1	none
O=[N+]([O-])c1nn(-c2ccccc2)[n+]([O-])c1N1CCN(c2ccccc2F)CC1	Giardia killer -89.3, BCR signal inh inconclusive
Cc1ccc(CNC(=O)c2cc3c(=O)n4ccccc4nc3n(CC3CCCO3)c2=N)cc1 (centres undefined)	SW480 rerep inconclusive, MCF10A rerep 2.1µM
COc1ccc(C(NC(C)=O)c2cc(Cl)c3cccnc3c2O)cc1 (centres undefined)	RORgamma inh 2µM, MCF10A rerep inconclusive, VP16 counter 1.6µM
O=Nc1onc(-c2ccc([N+](=O)[O-])cc2)c1NO	RORgamma inh 3.5µM, BCR signal inh inconclusive, VP16 counter 4.5µM
O=C(Nc1cccc(-c2csc(Nc3ccccc3)n2)c1)c1cc([N+](=O)[O-])cc(C(F)(F)F)c1	RORgamma inh inconclusive, BCR signal inh inconclusive
CCCCn1c(/N=C/c2c[nH]c3ccccc23)nc2ccccc21	SW480 rerep 18µM, RORgamma inh inconclusive, MCF10A rerep 12µM, VP16 counter inconclusive
COc1cc(-c2n[nH]c(=S)n2-c2ccc(Br)cc2)cc(OC)c1OC	RORgamma inh 8.9µM, BCR signal inh inconclusive, VP16 counter inconclusive
Cc1nnc2sc(-c3csc4c3CCCC4)nn12	BCR signal inh inconclusive, MCF10A rerep inconclusive
CCC(SC1=NCCS1)C(=O)Nc1nnc(-c2ccccc2OC)s1 (centres undefined)	RORgamma inh 6.31µM, MCF10A rerep inconclusive, VP16 counter 15.8µM
O=C1NCCCCC1NS(=O)(=O)c1ccc(Cl)cc1 (centres undefined)	none
C[C@@H]1CN([C@H](C)CO)C(=O)c2cc(NS(=O)(=O)c3cn(C)cn3)ccc2O[C@@H]1CN(C)S(C)(=O)=O	none (no result: RORgamma inh, VP16 counter)
COC(=O)c1[nH]c2c(c1C)C(=O)CC(c1cc(OC)ccc1OC)C2 (centres undefined)	SW480 rerep inconclusive, MCF10A rerep 8.2µM
O=C(CSc1nc2nc(-c3cccs3)cc(C(F)(F)F)c2c(=O)[nH]1)Nc1ccc(F)c(F)c1	RORgamma inh inconclusive, BCR signal inh inconclusive, MCF10A rerep 18.4µM, VP16 counter inconclusive
CCC(=O)NC(=S)Nc1ccc(N2CCOCC2)cc1	none
Cc1cccc(-n2ccnc2SCC(=O)Nc2nnc(C)s2)c1	SW480 rerep inconclusive
Cc1ccc(S(=O)(=O)N2CCN(C(=O)C3CCCC3)CC2)cc1C	MCF10A rerep inconclusive
